Data: ChEMBL document CHEMBL4513216, “Probing the Open Global Health Chemical Diversity Library for Multistage-Active Starting Points for Next-Generation Antimalarials” (ACS Infect Dis, 2020)
The whole screen tested about 69,000 compounds, of which about 8,600 (12%) showed an effect of 50% or more. Only a selection was taken, and strong results are over-represented in it overall.

These compounds were tested on Plasmodium berghei (assay: Screen against P. berghei liver stage (PbLuc), transformed with Luciferase, at 10uM). Conditions: tested at 10 uM.
Format: functional, HepG2
`CCOc1cc(=O)n2c(c1C(=O)OCc1ccc(OC)cc1)CCCC2` was tested, and the INHIBITION was 27.6%. `CN1C(=O)CO[C@H]2CCN(C(=O)Cc3ccc4c(c3)CCCC4)CC[C@@H]21` showed an INHIBITION of 10.65%. `Cc1c(C(=O)NC2CCCOC2)nnn1-c1ccccc1` (stereo not given) was tested, and the INHIBITION was 17.1%. `CCCNC(=O)NCc1ccccc1NS(=O)(=O)c1ccccc1` was tested, and the INHIBITION was -24.7%. `Cc1cc(F)ccc1N1CCCC(NC(=O)CCCn2ccnc2)C1` (stereo not given) was tested, and the INHIBITION was 70.1%. In the case of `CC(C)(C(=O)N1CCC(C(N)=O)C1)c1ccccc1F` (stereo not given), the INHIBITION was 52.9%. Work on `Cc1cccc(N2CCCC3(C2)CN(c2nncs2)CCO3)c1` (stereo not given) yielded an INHIBITION of 38.5%. In the case of `O=C(Nc1cccc(N2CCCC2)c1)N[C@H](CCO)c1ccccc1`, the INHIBITION was 19.8%. `C=C(C)CN1CCN(Cc2nccn2C)C(C)C1` (stereo not given) gave an INHIBITION of 42.45%. `Cc1cc(NC(=O)CN2CCCC2c2noc(C(C)C)n2)no1` (stereo not given) showed an INHIBITION of 50.3%. Compound `Cc1nc(C)n(CC2CN(Cc3ccccc3OC(C)C)CCO2)n1` (stereo not given) has an INHIBITION of 26.5%. Compound `CN1C(=O)CC2(CCN(S(=O)(=O)C3CC3)CC2)c2ccccc21` has an INHIBITION of 55.6%. For `O=C(c1ncccn1)N1C[C@@H]2COC[C@]2(COc2cccnc2)C1`, the INHIBITION was 46.6%. `CSCC(=O)N[C@H]1CN(CC2CCOCC2)C[C@@H]1c1ccccc1` was tested, and the INHIBITION was -69.6%. For `CC(C(=O)NCC(C)(C)c1ccc(Br)cc1)n1cncn1` (stereo not given), the INHIBITION was 23.1%. In the case of `CC(C(=O)NCc1ccc(N2CCCCC2)nc1)S(C)(=O)=O` (stereo not given), the INHIBITION was 9.54%. For `COc1cccc(CC(=O)N2CCc3ncnc(NCCO)c3CC2)c1`, the INHIBITION was 64%. For `O=C(C1CCOCC1)N1C[C@H]2CCC[C@@]2(COc2cccnc2)C1`, the INHIBITION was 23.6%. Work on `CNc1cc(CCNC(=O)CC(C)C)nc(-c2ccccn2)n1` yielded an INHIBITION of -27.4%. Compound `CNS(=O)(=O)c1cccc(C(C)NCc2ccc(C)o2)c1` (stereo not given) has an INHIBITION of 35.4%. `COC(=O)CCCC(=O)N1CCC(CO)(CCc2ccccc2)CC1` was tested, and the INHIBITION was 30.7%. For `O=C(c1cccnc1)N1CCN2C[C@H](Oc3cncnc3)C[C@H]2C1`, the INHIBITION was 55.5%. In the case of `CCn1ccnc1CN1CCCC1C(=O)Nc1nccs1` (stereo not given), the INHIBITION was 72.2%. With `N#Cc1ccnc(N2CCN(Cc3cccc(F)c3)CC2)c1` the INHIBITION was -23.7%. Compound `COc1cccc(CC(=O)N2Cc3nccn3CC(CN(C)C)C2)c1` (stereo not given) has an INHIBITION of 40.8%. `CC(NC(=O)NCCCn1ccnc1)c1nncn1C` (stereo not given) was tested, and the INHIBITION was -6.61%. For `CCOc1ncccc1CNC(=O)Nc1cc(C)nn1C`, the INHIBITION was -19.6%. For `COc1ccc(-c2cc(C3CCCCCN3S(C)(=O)=O)on2)cc1` (stereo not given), the INHIBITION was 12.725%. Compound `O=C(NCCc1ccccn1)N1CCOC(c2ccccc2Cl)C1` (stereo not given) has an INHIBITION of -4.63%. Compound `CCn1cc(CN2CCCN(C(=O)c3ccoc3C)CC2)cn1` has an INHIBITION of -19.9%.
